Several values for one entry are separate records, joined by “and”; a condition that tells them apart may be missing. Identical values can stand only once. Inconclusive results are not listed. Some compounds were tested as several samples or in several runs, with calls that do not always agree. Activity calls are given as the source filed them. The call rests on the fitted dose curve.

The target of test [1] is Acetylcholinesterase (Homo sapiens) (UniProt P22303). Description: Acetylcholinesterase (AChE) small molecule antagonists: colormetric cell-based qHTS assay (AID 1347395). Further: nearly all actives have a fitted effect of over 30% in size. Further: potency means the concentration at half of the fitted maximal effect. Summed up: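 AChE inhibition read colorimetrically via DTNB–thiocholine in SH-SY5Y cells. Compound 30 min, substrate 90 min, both 37 C.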
Test [2] has the same target. Description: Acetylcholinesterase (AChE) small molecule antagonists: enzyme-based qHTS assay (AID 1347397). Further: nearly all actives have a fitted effect of over 55% in size. Further: potency means the concentration at half of the fitted maximal effect. The note with it: Potency: AChE enzyme activity inhibition; outcome: AChE enzyme activity inhibition. The procedure, abridged: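 rhAChE 50 mU/mL (dispensed) + cpd or DMSO, 30 min RT; add DTNB/acetylthiocholine cocktail, 10 min RT; colorimetric thiocholine readout. qHTS, 1536-well format.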
A general note: Quantitative high-throughput screening tests each substance at several concentrations.

Test [3] has the same target. Description: Acetylcholinesterase (AChE) small molecule antagonists: fluorescence cell-based qHTS assay (AID 1347398). Further: nearly all actives have a fitted effect of over 50% in size. Further: potency means the concentration at half of the fitted maximal effect. To be noted: Potency: AChE activity; outcome: AChE activity. Summed up: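 Read-out is Thiolite Green fluorescence at Ex/Em = 490/520 nm, formed by reaction with thiocholine released when cellular AChE in SH-SY5Y cells hydrolyzes acetylthiocholine. Compounds were preincubated 30 min at 37 C before substrate.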

Test [4] has the same target. Description: Acetylcholinesterase (AChE) small molecule antagonists: enzyme-based qHTS assay with human liver microsomes (AID 1347399). Further: nearly all actives have a fitted effect of over 60% in size. The note with it: Potency: qHTS inhibition; outcome: qHTS inhibition. Summed up: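 Recombinant human AChE (50 mU/mL in the enzyme mix) and human liver microsomes (0.25 mg/mL final) were preincubated with compound and NADPH (0.25 mg/mL final) for 30 min at 37 C. Acetylthiocholine/DTNB was then added; thiocholine was read colorimetrically after 10 min at room temperature.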
On the % scale 0 is the no-effect control and ±100 the full control effect.

Acetylcholinesterase (Homo sapiens), sequence (P22303 whole entry, looked up): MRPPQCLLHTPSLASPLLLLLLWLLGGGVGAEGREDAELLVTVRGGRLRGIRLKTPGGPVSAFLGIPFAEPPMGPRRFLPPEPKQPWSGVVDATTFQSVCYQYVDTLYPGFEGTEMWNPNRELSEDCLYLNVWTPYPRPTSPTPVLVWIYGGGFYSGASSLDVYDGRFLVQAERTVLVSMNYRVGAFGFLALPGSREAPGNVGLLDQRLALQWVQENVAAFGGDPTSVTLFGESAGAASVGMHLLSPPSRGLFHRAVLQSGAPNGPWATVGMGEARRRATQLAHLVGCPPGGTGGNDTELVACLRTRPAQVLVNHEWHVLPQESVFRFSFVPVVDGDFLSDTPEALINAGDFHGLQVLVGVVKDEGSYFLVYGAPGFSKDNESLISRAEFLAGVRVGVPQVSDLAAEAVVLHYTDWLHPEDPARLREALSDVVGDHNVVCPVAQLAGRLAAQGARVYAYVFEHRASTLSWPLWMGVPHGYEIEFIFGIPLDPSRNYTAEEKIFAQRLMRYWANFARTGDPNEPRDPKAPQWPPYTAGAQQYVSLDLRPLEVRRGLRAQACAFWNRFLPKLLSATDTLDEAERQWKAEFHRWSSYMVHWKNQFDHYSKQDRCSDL

With `c1ccc2c(c1)ccc1cc3c(ccc4ccccc43)cc12`, the Potency result in test [1], in test [2], in test [3] and in test [4] was “inactive” in each case.

For the compound `CC(=O)c1ccccc1`, the Potency entry in test [1], in test [2], in test [3] and in test [4] was “inactive” in each case.

With `Cn1ccc2cc3c(cc21)CCN3C(=O)Nc1cccnc1`, in test [1], the activity, negative = inhibition was -3.7% [at 23.6 µM] (inactive). For the same compound, the activity change, negative = inhibition in test [2] is -19.7% [at 23.6 µM] (inactive); in test [3], -28.9% [at 23.8 µM] (inactive); in test [4] it was 2.86% [at 23.6 µM] (inactive).

`O=C(O)c1ccc2cc(C(=O)O)ccc2c1`: the Potency result in test [1], in test [2], in test [3] and in test [4] was “inactive” throughout.

Regarding `O=C(O)c1ccc(OCCN2CCCCC2)cc1`, the Potency result in test [1], in test [2], in test [3] and in test [4] was “inactive” each time.

In the case of `C[C@@H]1CCN(C(=O)[C@H](CCCN=C(N)N)NS(=O)(=O)c2cccc3c2NC[C@H](C)C3)[C@@H](C(=O)O)C1`, the Potency entry in test [1], in test [2], in test [3] and in test [4] was “inactive” throughout.

With `C[N+]1(CC2COC(c3ccccc3)(C3CCCCC3)O2)CCCCC1` (stereo not given), the Potency entry in test [1], in test [2], in test [3] and in test [4] was “inactive” each time.

As for `Cc1ccccc1C(N)=O`, the Potency entry in test [1], in test [2], in test [3] and in test [4] was “inactive” throughout.

For `SCCOCCOCCS`, the Potency result in test [1], in test [2], in test [3] and in test [4] was “inactive” each time.

In the case of `CC1=CCC(=O)O1`, the Potency entry in test [1], in test [2], in test [3] and in test [4] was “inactive” in each case.

Consider `O=CNNC=O`, for which the Potency entry in test [1], in test [2], in test [3] and in test [4] was “inactive” each time.

In the case of `CCc1cc(C(C)(C)C)c(O)c(C(C)(C)C)c1`, the Potency result in test [1], in test [2], in test [3] and in test [4] was “inactive” in each case.

`CC(=O)N[C@@H](Cc1ccc(O)cc1)C(=O)O`: the Potency entry in test [1], in test [2], in test [3] and in test [4] was “inactive” each time.

As to `Nc1ccc2cc(S(=O)(=O)O)cc(O)c2c1N=Nc1ccccc1C(F)(F)F`, the Potency result in test [1], in test [2], in test [3] and in test [4] was “inactive” throughout.

As for `C1=Cc2ccccc2C1`, the Potency result in test [1], in test [2], in test [3] and in test [4] was “inactive” in each case.

On to `CN(CCOc1ccc(CC2SC(=O)NC2=O)cc1)c1ccccn1` (stereo not given), for which the Potency entry in test [1], in test [2], in test [3] and in test [4] was “inactive” throughout.

With `CC(=O)OC/C=C/c1ccccc1`, the Potency entry in test [1], in test [2], in test [3] and in test [4] was “inactive” throughout.

With `CN=C(N)NC(=O)Nc1c(C)cccc1C`, the Potency result in test [1], in test [2], in test [3] and in test [4] was “inactive” each time.

Consider `COc1ccc(Cl)cc1C(=O)NCCc1ccc(S(=O)(=O)NC(=O)NC2CCCCC2)cc1`, for which the Potency entry in test [1], in test [2], in test [3] and in test [4] was “inactive” throughout.

Take `CCCCOC(=O)C(C)OC(=O)CCC` (stereo not given): the Potency result in test [1], in test [2], in test [3] and in test [4] was “inactive” each time.

For `Cc1cccc(C)c1OCC(=O)N[C@@H](Cc1ccccc1)[C@@H](O)C[C@H](Cc1ccccc1)NC(=O)[C@H](C(C)C)N1CCCNC1=O`, the Potency result in test [1], in test [2], in test [3] and in test [4] was “inactive” each time.

Turning to `COCC(O)CO` (stereo not given), the Potency result in test [1], in test [2], in test [3] and in test [4] was “inactive” throughout.

With `COc1cccc(N(C)C(=S)Oc2ccc3c(c2)CCCC3)n1`, the Potency entry in test [1], in test [2], in test [3] and in test [4] was “inactive” in each case.

On to `CCOc1ccc2c(c1)C(C)=CC(C)(C)N2`, for which the Potency result in test [1], in test [2], in test [3] and in test [4] was “inactive” throughout.

As to `CCOC(=O)C(C#N)=C(c1ccccc1)c1ccccc1`, the Potency result in test [1], in test [2], in test [3] and in test [4] was “inactive” each time.

As to `Cc1cc(OCCOCC[N+](C)(C)Cc2ccccc2)ccc1C(C)(C)CC(C)(C)C`, the Potency in test [1] is 39.7 µM (active) and 17.4 µM (active); in test [2] it was 56.1 µM (active) and 30.9 µM (active); in test [3] it was 14.1 µM (active) and 8.71 µM (active). The Potency entry in test [4] was “inactive”.

Regarding `CC1(C)O[C@@H]2C[C@H]3[C@@H]4CCC5=CC(=O)C=C[C@]5(C)[C@@]4(F)[C@@H](O)C[C@]3(C)[C@]2(C(=O)CO)O1`, the Potency result in test [1], in test [2], in test [3] and in test [4] was “inactive” throughout.

For `CCN(CCC#N)c1ccc(N=Nc2ccc([N+](=O)[O-])cc2)cc1`, the Potency entry in test [1], in test [2], in test [3] and in test [4] was “inactive” throughout.

Regarding `CCCCC(CC)COC(=O)CC#N` (stereo not given), the Potency entry in test [1], in test [2], in test [3] and in test [4] was “inactive” in each case.

For `FC(F)(F)c1cccc(Cl)c1`, the Potency entry in test [1], in test [2], in test [3] and in test [4] was “inactive” throughout.

Turning to `CCCCOC(=O)C(=O)OCCCC`, the Potency entry in test [1], in test [2], in test [3] and in test [4] was “inactive” each time.

With `O=c1[nH]c(=O)c2[nH]c(=O)[nH]c2[nH]1`, the activity, negative = inhibition in test [1] was 0.0138% [at 10.5 µM] (inactive). The values for the activity change, negative = inhibition in test [2], in test [3] and in test [4] were 2.79% [at 10.5 µM] (inactive), 6.44% [at 10.5 µM] (inactive) and 21.5% [at 10.5 µM] (inactive), respectively.

With `O=S(=O)(O)c1cccc2ccccc12`, the Potency entry in test [1], in test [2], in test [3] and in test [4] was “inactive” each time.

For the compound `C[Si](C)(C)O[Si](C)(C)C`, the Potency result in test [1], in test [2] and in test [4] was “inactive” in each case. Moreover, in test [3], the Potency is 35.4 µM (active) and inactive.

Consider `O=C(O)c1ccc(Cl)cc1Cl`, for which the Potency result in test [1], in test [2], in test [3] and in test [4] was “inactive” throughout.

In the case of `CO[Si](CCCOCC1CO1)(OC)OC` (stereo not given), the Potency result in test [1], in test [2], in test [3] and in test [4] was “inactive” each time.

With `CC1=C2[C@@H]([C@H](C)CC[C@H]2/C=C(\C)C(=O)O)[C@H](O)C1`, the Potency entry in test [1], in test [2], in test [3] and in test [4] was “inactive” each time.

As to `CCCCCCCCCCCCC`, the Potency entry in test [1], in test [2], in test [3] and in test [4] was “inactive” throughout.

As to `CCCCCCOC(C)=O`, the Potency result in test [1], in test [2], in test [3] and in test [4] was “inactive” in each case.

`CCc1oc2ccccc2c1C(=O)c1cc(I)c(O)c(I)c1`: the Potency entry in test [1], in test [2], in test [3] and in test [4] was “inactive” in each case.

Take `CC(=O)CC(C)(C)O`: the Potency entry in test [1], in test [2], in test [3] and in test [4] was “inactive” each time.

In the case of `CC(=O)OC(C)c1ccccc1` (stereo not given), the Potency entry in test [1], in test [2], in test [3] and in test [4] was “inactive” in each case.

Consider `CCCCNCC`, for which the Potency entry in test [1], in test [2], in test [3] and in test [4] was “inactive” throughout.

In the case of `CC(=O)Nc1ccn(C2COC(COC(=O)c3ccccc3)O2)c(=O)n1` (stereo not given), the Potency entry in test [1], in test [2], in test [3] and in test [4] was “inactive” each time.

As for `CCNc1cc(O)ccc1C`, the Potency entry in test [1], in test [2], in test [3] and in test [4] was “inactive” throughout.

For the compound `NC(=O)c1cn(Cc2c(F)cccc2F)nn1`, the Potency entry in test [1], in test [2], in test [3] and in test [4] was “inactive” throughout.

As for `CN(C)CCCNCCC#N`, the Potency entry in test [1], in test [2], in test [3] and in test [4] was “inactive” in each case.

Regarding `Cc1cccc(C)c1NC(=O)c1ccc(N)cc1`, the Potency entry in test [1], in test [2], in test [3] and in test [4] was “inactive” throughout.

As for `C=CCc1ccc(OC)c(OC)c1`, the Potency entry in test [1], in test [2], in test [3] and in test [4] was “inactive” throughout.

On to `CC(=O)CC(=O)Nc1ccc(C)cc1C`, for which the Potency entry in test [1], in test [2], in test [3] and in test [4] was “inactive” throughout.

Consider `O=C(O)CCCC[C@@H]1SC[C@@H]2NC(=O)N[C@@H]21`, for which the Potency result in test [1], in test [2], in test [3] and in test [4] was “inactive” each time.

On to `CC(=O)CC/C=C(\C)CCC=C(C)C`, for which the Potency entry in test [1], in test [2], in test [3] and in test [4] was “inactive” throughout.

Consider `CCCn1cnc2c1c(=O)n(CCCCC(C)=O)c(=O)n2C`, for which the Potency result in test [1], in test [2], in test [3] and in test [4] was “inactive” each time.

Consider `CCOCCOCCOCCO`, for which the Potency entry in test [1], in test [2], in test [3] and in test [4] was “inactive” throughout.

For `CC1=CC(C)C(C=O)C(C)C1` (stereo not given), the Potency result in test [1], in test [2], in test [3] and in test [4] was “inactive” in each case.

Turning to `CC(=O)c1ccc(C(C)=O)cc1`, the Potency result in test [1], in test [2], in test [3] and in test [4] was “inactive” throughout.

In the case of `C/C=C/C(=O)OCC(C)C`, the Potency entry in test [1], in test [2], in test [3] and in test [4] was “inactive” throughout.

On to `COc1cc(C(=O)N2CCOCC2)cc(OC)c1OC`, for which the Potency entry in test [1], in test [2], in test [3] and in test [4] was “inactive” each time.

In the case of `C/C(C=O)=C\c1ccccc1`, the Potency result in test [1], in test [2], in test [3] and in test [4] was “inactive” throughout.

As for `CN(C)CCC=C1c2ccccc2CCc2ccccc21`, the Potency result in test [1], in test [2], in test [3] and in test [4] was “inactive” in each case.

For the origin of these results see PubChem BioAssay (Tox21).
